PAFAH2 inh: PAFAH2 enzyme inhibitors, primary screen, biochemical, fluorescence polarization, human; inhibition, % at 3.39 µM; recombinant PAFAH2, FP-rhodamine activity probe; 340,000 compounds, 0.99% hits;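 active = inhibition above the mean over all tested compounds plus 3 SD, cut at about 30% in these data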;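 note: inhibitors block probe labeling of enzyme so polarization drops; 0% = enzyme with DMSO and 100% = wells lacking PAFAH2 protein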
PAFAH1B3 inh: PAFAH1B3 enzyme inhibitors, primary screen, biochemical, fluorescence polarization, human. 340,000 compounds, 0.28% hits. AID 492972, 2010. inhibition, % at 3.39 µM. recombinant PAFAH1B3, FP-rhodamine probe;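 active = inhibition above the screen-wide average of all tested compounds plus 3 SD, cut at about 25% in these data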;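 note: 0% = enzyme with DMSO only and 100% = wells lacking PAFAH1B3 protein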
pPAFAH FP inh: pPAFAH enzyme inhibitors, primary screen, biochemical, fluorescence polarization, human. Platelet-activating factor acetylhydrolase (Homo sapiens), Q13093. recombinant pPAFAH, FP-rhodamine probe fluorescence polarization. inhibition, % at 3.39 µM. 330,000 compounds, 1.5% hits. AID 463082, 2010;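 active = inhibition above the mean inhibition across the screen plus 3 SD, cut at about 25% in these data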;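 note: inhibitors block binding of the rhodamine activity-based probe so polarization drops; 0% = enzyme with DMSO and 100% = wells lacking pPAFAH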
Target sequence (Q13093 whole entry, looked up): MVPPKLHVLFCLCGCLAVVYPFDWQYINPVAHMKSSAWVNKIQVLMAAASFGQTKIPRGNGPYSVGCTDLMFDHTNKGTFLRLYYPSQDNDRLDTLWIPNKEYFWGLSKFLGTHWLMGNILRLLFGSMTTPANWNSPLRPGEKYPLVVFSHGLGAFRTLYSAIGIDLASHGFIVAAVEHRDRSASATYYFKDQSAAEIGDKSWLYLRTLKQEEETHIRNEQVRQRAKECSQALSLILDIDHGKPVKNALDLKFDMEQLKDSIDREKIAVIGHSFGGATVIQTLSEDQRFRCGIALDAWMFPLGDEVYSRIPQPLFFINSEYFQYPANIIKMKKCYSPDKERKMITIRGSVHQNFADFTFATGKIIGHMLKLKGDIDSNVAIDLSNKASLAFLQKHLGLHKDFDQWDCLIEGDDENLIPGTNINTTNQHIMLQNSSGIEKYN
PAFAH1B2 FP inh: PAFAH1B2 enzyme inhibitors, primary screen, biochemical, fluorescence polarization, human | recombinant PAFAH1B2, FP-rhodamine activity probe | inhibition, % at 3.39 µM | 340,000 compounds, 1.2% hits | AID 492953, 2010;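 active = inhibition above the mean of all tested compounds plus 3 SD, cut at about 24% in these data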;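 note: 0% = enzyme with DMSO and 100% = wells lacking PAFAH1B2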
Target sequence (P68402 whole entry, looked up): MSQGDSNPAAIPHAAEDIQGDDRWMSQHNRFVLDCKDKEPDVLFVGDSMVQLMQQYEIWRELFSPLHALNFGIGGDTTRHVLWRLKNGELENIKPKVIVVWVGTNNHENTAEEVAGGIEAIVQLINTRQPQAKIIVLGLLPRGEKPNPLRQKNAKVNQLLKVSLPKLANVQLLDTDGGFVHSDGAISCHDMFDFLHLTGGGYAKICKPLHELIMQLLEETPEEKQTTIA
M18AAP inhibitor: PfM18AAP inhibitors, malaria aminopeptidase, primary screen, biochemical, QFRET, recombinant enzyme; M18 aspartyl aminopeptidase (Plasmodium falciparum 3D7); H-Glu-NHMec fluorogenic cleavage; inhibition, % at 7.35 µM; 290,000 compounds, 1.2% hits; AID 1822, 2009;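 active = inhibition above the campaign mean inhibition over all tested compounds plus 3 SD, cut at about 28% in these data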;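 note: 0% = plate median of test compound wells and 100% = 2 mM ZnCl2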
DSG3 Ab inh: inhibitors of pemphigus antibody binding to DSG3, primary screen, biochemical, bead-based, flow cytometry, scFv-GFP; binding (percent of control), % at 10 µM; DSG3-coupled beads, scFv-anti-DSG3-GFP binding; active compounds read low; 310,000 compounds, 0.48% hits; Desmoglein-3 (Homo sapiens), P32926;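 active = binding more than 3 SD below its plate's average and above zero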;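 note: hits lower antibody fragment binding to DSG3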
* = called active by the depositor. Rows were chosen to be rich in hits. Some 3.8% of all compounds tested hit in one or more screens of this group.

CC(=O)c1ccc(N2CCN(C(=O)/C=C/c3ccc(S(=O)(=O)N4CCOCC4)cc3)CC2)cc1 was read as PAFAH2 inh 0, PAFAH1B3 inh 0, pPAFAH FP inh 32*, PAFAH1B2 FP inh 2, M18AAP inhibitor -2 and DSG3 Ab inh 101.
CCCCOC(=O)CSc1nc(N)c(C#N)c(-c2ccc(OCC)cc2)c1C#N was read as PAFAH2 inh 8, PAFAH1B3 inh 4, pPAFAH FP inh 1, PAFAH1B2 FP inh 4, M18AAP inhibitor -14 and DSG3 Ab inh 80*.
c1ccc(C(c2ccccc2)c2ccn[nH]2)cc1 was read as PAFAH2 inh 3, PAFAH1B3 inh 2, pPAFAH FP inh 2, PAFAH1B2 FP inh 27*, M18AAP inhibitor 7 and DSG3 Ab inh 93.
`O=C(COc1cc(Cl)c(Cl)cc1Cl)Nn1cnnc1` gave PAFAH2 inh 2, PAFAH1B3 inh -5, pPAFAH FP inh 3, PAFAH1B2 FP inh 11 and M18AAP inhibitor 30*.
`O=C(OC[C@H]1O[C@@H](OC(=O)c2cc(O)c(O)c(OC(=O)c3cc(O)c(O)c(O)c3)c2)[C@H](OC(=O)c2cc(O)c(O)c(OC(=O)c3cc(O)c(O)c(O)c3)c2)[C@@H](OC(=O)c2cc(O)c(O)c(OC(=O)c3cc(O)c(O)c(O)c3)c2)[C@@H]1OC(=O)c1cc(O)c(O)c(OC(=O)c2cc(O)c(O)c(O)c2)c1)c1cc(O)c(O)c(OC(=O)c2cc(O)c(O)c(O)c2)c1` gave pPAFAH FP inh 70*.
`CN(C)C(CNC(=O)C1CCN(S(=O)(=O)c2cccc(Cl)c2Cl)CC1)c1ccccc1` (centres undefined) gave PAFAH2 inh 8, PAFAH1B3 inh 19, pPAFAH FP inh 3, PAFAH1B2 FP inh 5, M18AAP inhibitor -5 and DSG3 Ab inh 117.
O=C(c1cc(Br)c(Br)s1)N1CCc2ccccc2C1 was read as PAFAH2 inh -2, PAFAH1B3 inh -5, pPAFAH FP inh 8, PAFAH1B2 FP inh -3 and DSG3 Ab inh inconclusive.
CCCCOc1ccc(C(=O)NCC(=O)N2CC=C(c3ccccc3)CC2)cc1 was read as PAFAH2 inh -2, PAFAH1B3 inh -3, pPAFAH FP inh 6, PAFAH1B2 FP inh -2 and DSG3 Ab inh 101.
`COc1ccc(/C=C/C(=O)Nc2ccc(C)c(S(=O)(=O)N3CCOCC3)c2)cc1` gave PAFAH2 inh -3, PAFAH1B3 inh 1, pPAFAH FP inh -3, PAFAH1B2 FP inh -4 and DSG3 Ab inh 101.
Screening O=C1CS/C(=N/N=C/c2cccs2)N1 returned PAFAH2 inh -4, PAFAH1B3 inh -2, pPAFAH FP inh -1, PAFAH1B2 FP inh 3, M18AAP inhibitor 7 and DSG3 Ab inh 102.
Screening Cc1ccsc1/C=C/C1=Cc2c(sc(NC(=O)CSc3n[nH]c(N)n3)c2C#N)C(C)(C)C1 returned PAFAH2 inh 12, PAFAH1B3 inh -5, pPAFAH FP inh 32*, PAFAH1B2 FP inh 0, M18AAP inhibitor 27 and DSG3 Ab inh 70*.
C(=Nn1cnnc1)c1ccc2c(c1)CCC2 was read as DSG3 Ab inh 97.
For Cn1c(N)c(C(=O)COC(=O)c2ccnc3ccccc23)c(=O)n(C)c1=O the results were PAFAH2 inh -9, PAFAH1B3 inh 2, pPAFAH FP inh 4, PAFAH1B2 FP inh 6, M18AAP inhibitor -3 and DSG3 Ab inh 98.
For CC(=O)N1CCSc2ccc(S(=O)(=O)Nc3ccc(C)cc3)cc21 the results were PAFAH2 inh 12, PAFAH1B3 inh 2, pPAFAH FP inh 25*, PAFAH1B2 FP inh 8, M18AAP inhibitor -3 and DSG3 Ab inh 100.
Screening COCCn1c(SCC(=O)NC2CCCC2)nc2c(c1=O)SCC2 returned PAFAH2 inh -1, PAFAH1B3 inh 2, pPAFAH FP inh -3, PAFAH1B2 FP inh 3, M18AAP inhibitor 0 and DSG3 Ab inh 108.
`Cc1ccccc1N(C(=O)c1snc(C(N)=O)c1N)C(C(=O)NCC1CCCO1)c1ccc(F)cc1` (centres undefined) gave PAFAH2 inh -4, PAFAH1B3 inh 8, pPAFAH FP inh 2, PAFAH1B2 FP inh 4 and M18AAP inhibitor 5.
Screening O=C(O)CN1C(=O)C2C3CC(C2C1=O)C1C(c2ccc(Cl)cc2)c2sc(=O)[nH]c2SC31 (centres undefined) returned PAFAH2 inh 5, PAFAH1B3 inh 6, pPAFAH FP inh 2, PAFAH1B2 FP inh 47*, M18AAP inhibitor 7 and DSG3 Ab inh 88.
`COc1ccc(OC)c(NCCN2C(=O)c3ccccc3C2=O)c1` gave DSG3 Ab inh 104.
For Cc1ccc(NS(=O)(=O)c2cc([N+](=O)[O-])ccc2NNC(=S)Nc2cccc(Cl)c2)c(C)c1 the results were PAFAH2 inh 10, PAFAH1B3 inh -12, pPAFAH FP inh 22, PAFAH1B2 FP inh 41*, M18AAP inhibitor 32* and DSG3 Ab inh 100.
Screening O=C(O)c1[nH]c2ccc(Cl)cc2c1CC(=O)N1CCN(c2ccccc2)CC1 returned PAFAH2 inh 7, PAFAH1B3 inh 6, pPAFAH FP inh 5, PAFAH1B2 FP inh 25*, M18AAP inhibitor -2 and DSG3 Ab inh 111.
For Cc1cc(NC(=O)C23CC4CC(CC(C4)C2)C3)n[nH]1 the results were PAFAH2 inh 5, PAFAH1B3 inh 6, pPAFAH FP inh -8, PAFAH1B2 FP inh 23, M18AAP inhibitor 1 and DSG3 Ab inh 102.
Screening COc1ccccc1N(C)S(=O)(=O)c1ccc(C(=O)NCCCN2CCCC2=O)cc1 returned DSG3 Ab inh 101.
Cc1ccc(S(=O)(=O)N2CCOC2CNC(=O)C(=O)NCCCN2CCOCC2)cc1 (centres undefined) was read as PAFAH2 inh -3, PAFAH1B3 inh 5, pPAFAH FP inh -2, PAFAH1B2 FP inh 7, M18AAP inhibitor 5 and DSG3 Ab inh 121.
Screening Brc1ccc(CNc2ccc3ncccc3c2)cc1 returned PAFAH2 inh 0, PAFAH1B3 inh 4, PAFAH1B2 FP inh 51*, M18AAP inhibitor 16 and DSG3 Ab inh 118.
Screening O=c1c(Cc2ccc(Cl)cc2Cl)c(O)ccn1Cc1ccc(Cl)cc1 returned PAFAH2 inh 4, PAFAH1B3 inh 1, pPAFAH FP inh 5, PAFAH1B2 FP inh 28*, M18AAP inhibitor 0 and DSG3 Ab inh 111.
Screening CN(C(=O)c1ccccc1)C(=O)c1ccccc1 returned DSG3 Ab inh 106.
Screening O=C(O)c1cc(O)ccc1O returned PAFAH2 inh 3, PAFAH1B3 inh 7 and PAFAH1B2 FP inh 4.
For C[C@@]12C(=O)N(CCO)CC(=O)N1[C@H](/C=C/c1ccccc1)[C@@H]1C(=O)N(c3ccccc3)C(=O)[C@@H]12 the results were PAFAH2 inh 2, PAFAH1B3 inh 5, pPAFAH FP inh 5, PAFAH1B2 FP inh 5, M18AAP inhibitor -6 and DSG3 Ab inh 100.
For CCN(CC(=O)Nc1ccccc1OC)C(=O)CN1C(=O)NC(C)(c2ccccc2)C1=O (centres undefined) the results were PAFAH2 inh -2, PAFAH1B3 inh 2, pPAFAH FP inh -1, PAFAH1B2 FP inh 4 and DSG3 Ab inh 100.

Compound activity (PubChem)
